# Cdc25B inh: inhibitors of Cdc25B phosphatase catalytic domain, primary screen, biochemical, OMFP fluorescence; 65,000 compounds, 0.1% hits; recombinant Cdc25B, OMFP fluorescence Ex485/Em525; M-phase inducer phosphatase 2 (Homo sapiens), P30305; inhibition, %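 (compounds tested at 10 µM final in the well)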; in the data active = inhibition above about 50%
# DUSP1 inh: MKP-1 phosphatase inhibitors, primary screen, biochemical, in vitro; Dual specificity protein phosphatase 1 (Homo sapiens), P28562; recombinant MKP-1, OMFP hydrolysis fluorescence; inhibition, %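 (compounds tested at a single concentration somewhere between 10 and 100 µM)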; 65,000 compounds, 0.15% hits; AID 374, 2006;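 active = inhibition above about 50%, limit read from the data; inconclusive = inhibition over screen mean plus 3 SD, below that limit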;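 also: 0% = DMSO max control wells and 100% = wells with enzyme stopped by NaOH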
# HePTP inhibitor: inhibitors of human HePTP phosphatase, primary screen, biochemical, absorbance, leukemia target. inhibition, % at 20 µM. 110,000 compounds, 0.64% hits. Tyrosine-protein phosphatase non-receptor type 7 (Homo sapiens), P35236. AID 521, 2006. recombinant HePTP phosphatase activity, OD absorbance; in the data active = inhibition above about 50%; inconclusive = no clear call, values can overlap the other calls;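 also: plate controls were vehicle for no effect and reference inhibitor for full effect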
# Target sequence (P35236 whole entry, looked up): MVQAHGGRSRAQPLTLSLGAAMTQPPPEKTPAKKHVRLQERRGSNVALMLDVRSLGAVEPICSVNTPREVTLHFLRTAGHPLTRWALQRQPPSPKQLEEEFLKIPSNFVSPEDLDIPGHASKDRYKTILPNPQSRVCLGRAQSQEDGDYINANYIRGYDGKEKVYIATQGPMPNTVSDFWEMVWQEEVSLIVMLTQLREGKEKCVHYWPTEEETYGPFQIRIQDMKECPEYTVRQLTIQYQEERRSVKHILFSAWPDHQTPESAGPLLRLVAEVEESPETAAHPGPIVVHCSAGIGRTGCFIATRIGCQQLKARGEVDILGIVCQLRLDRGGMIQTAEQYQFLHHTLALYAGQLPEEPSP
# Redox 05 DTT: redox cycling H2O2 generation, 0.5 mM DTT, dose response, artefact control, biochemical, Cdc25B catalytic domain; AID 682, 2007; cell-free redox cycling H2O2 generation; EC50, µM; shares compounds with Cdc25B inh; 30 compounds, 50% hits; in the data active = EC50 below about 30 µM
# Redox H2O2 1DTT: redox cycling H2O2 generation, 1 mM DTT, dose response, artefact control, biochemical, 1.0 mM DTT, Cdc25B catalytic domain; 30 tested, under 10 active; EC50, µM; cell-free redox cycling H2O2 generation; shares compounds with Cdc25B inh; AID 683, 2007; in the data active = EC50 below about 50 µM
# Redox H2O2: redox cycling hydrogen peroxide production, dose response, artefact control, biochemical, probe assessment; AID 672, 2007; Redox cycling H2O2 generation, DTT, phenol red/HRP; shares compounds with DUSP1 inh; 60 tested, under 10 active; EC50, µM; call rule not given here
# Starred values were filed as active, the others as inactive; ? = inconclusive; . = not tested or not shown. Most compounds without a hit are left out; they make up all but 0.7% or so of the library.
SMILES,Cdc25B inh,DUSP1 inh,HePTP inhibitor,others
Nc1nc2c(s1)CCc1c-2cnn1-c1ccccc1,18.7,51.7*,8.8,Redox H2O2=>50
Cc1ccccc1Nc1cc2ccccc2c(=O)[nH]1,80.9*,7.5,-0.2,Redox 05 DTT=>50;Redox H2O2 1DTT=>50
CCSc1nc(SCC)c2c3c(sc2n1)CN(C)CC3,.,.,5.0,
N#Cc1c(N)sc(=S)c2c1CCN(Cc1ccccc1)C2,101.7*,100.1*,?,Redox 05 DTT=12.9*;Redox H2O2 1DTT=23.9*;Redox H2O2=34.6*
O=C(O)c1ccc(CN2CCCCC2)o1,0.7,17.4,5.0,
Cc1cc([N+](=O)[O-])ccc1-c1ccc(/C=C2/C(=O)NC(=S)N(c3ccc(Cl)cc3)C2=O)o1,.,.,-1.7,
COc1ccc(S(=O)(=O)N2CCN(Cc3ccccn3)CC2)cc1,.,.,-8.7,
Cc1c(C#N)c(N)c(C(=O)c2ccc(Br)cc2)n1-c1ccc(Br)cc1,.,.,10.3,
CCOC(=O)C(C(=O)OCC)c1cc(Br)c2noc3c2c1C(=O)c1ccccc1-3,62.0*,31.6,-9.0,Redox 05 DTT=26.1*;Redox H2O2 1DTT=45.7*
Cc1cccc(N2C(=O)NC(=O)/C(=C/c3ccc(-c4ccccc4[N+](=O)[O-])o3)C2=O)c1,.,.,0.2,
COc1cc(C(C2=C(O)CC(C)(C)CC2=O)C2C(=O)CC(C)(C)CC2=O)ccc1OC(C)=O (configuration not stated),.,.,2.5,
Nc1nonc1-n1nnc(C(=O)N/N=C/c2cccc(O)c2)c1-c1ccccc1,.,.,-24.0,
Nc1c(N2CCCC2)cc(Cl)c2nonc12,4.6,71.7*,4.0,Redox H2O2=>50
CC(C)c1ccc(N2C(=O)NC(=O)/C(=C/c3ccc(I)o3)C2=O)cc1,.,.,32.1,
CC(C)Sc1nc2sc3c(c2c2nnc(SCC(=O)NCc4ccco4)n12)CCCC3,15.2,54.5*,11.4,Redox H2O2=>50
Cc1cc(C)n2c(SCC(=O)N3CCN(S(=O)(=O)c4ccc(Cl)cc4)CC3)nnc2n1,-0.7,56.3*,-1.2,Redox H2O2=>50
CCOc1ccc(N(CC(=O)Nc2c(C)cccc2C)S(=O)(=O)c2ccc(SC)cc2)cc1,.,.,-11.5,
C=CCn1c2ccccc2n2c(C(=O)OCC)c(C)nc12,.,.,1.3,
C(=C\CSc1cccc2cccnc12)/CSc1cccc2cccnc12,.,.,8.1,
O=C(/C=C/c1ccc(/C=C/C(=O)c2cccc(N3C(=O)C=CC3=O)c2)cc1)c1cccc(N2C(=O)C=CC2=O)c1,.,.,9.9,
Cc1cccc(NC(=O)c2cc(NC(=O)C3CC=CCC3C(=O)O)ccc2N2CCOCC2)c1 (configuration not stated),-2.9,11.2,6.8,
COc1ccc(C2NC(=O)NC(C)=C2C(=O)Nc2cccc(C)c2)cc1OC (configuration not stated),.,.,-12.9,
O=C(Nc1ccc2nn(-c3ccccc3)nc2c1)c1ccc(Br)o1,-1.3,14.3,8.3,
O=C(CCC(=O)N/N=C/c1cc(Br)ccc1O)N/N=C\c1cc(Br)ccc1O,.,.,-1.4,
CCOC(=O)C(C(=O)OCC)c1cc(Nc2cccc(C)c2)c2c3c(onc13)-c1ccccc1C2=O,.,.,-13.5,
SMILES,Cdc25B inh,DUSP1 inh,HePTP inhibitor,others
CCn1c2c(c3cc(F)ccc31)CCCC2=O,.,.,-5.8,
CSc1ccc(C2C(C(=O)OCCOc3ccccc3)=C(C)NC3=C2C(=O)CCC3)cc1 (configuration not stated),.,.,-4.6,
Cc1ccc(C(=O)Nc2ccc(-c3nc4cc5ccccc5cc4[nH]3)cc2)cc1[N+](=O)[O-],.,.,56.3*,
CCN(CC)C(=O)c1sc(NC(=O)c2ccc(Cl)cc2)c(C#N)c1C,.,.,-13.1,
CC(=O)[C@H]1[C@@H]2C(=O)N(c3cccc(Cl)c3)C(=O)[C@@H]2[C@H]2c3ccccc3C=CN21,8.2,-3.5,8.0,
CC(=O)c1c(OC(=O)c2ccc(Cl)cc2[N+](=O)[O-])ccc2c(C)cc(=O)oc12,.,.,3.3,
Cc1c(/C=C/c2nc3ccccc3c(=O)n2-c2ccc([N+](=O)[O-])cc2)c2ccccc2n1C,.,.,80.6*,
Cc1cc(NC(=O)c2ccc(S(=O)(=O)N3CCCC3)cc2)nc2c1c(=O)oc1ccccc12,-0.3,66.8*,5.1,Redox H2O2=>50
CCn1c(SCC(=O)Nc2ccc3c(c2)c2ccccc2n3CC)nnc1-c1ccco1,23.6,63.9*,23.5,Redox H2O2=>50
COc1ccc(Cn2c3nc4ccccc4nc3c3c(=O)n(Cc4ccco4)c(C)nc32)cc1,15.9,41.1,45.4,
N#C/C(=C/c1ccc([N+](=O)[O-])o1)C(=O)Nc1cccc(Br)c1,.,.,87.2*,
CCOc1ccc(/C=C2\C(=O)NC(=S)N(c3ccc(F)cc3)C2=O)cc1OC,.,.,-4.3,
Cc1ccc2c(c1C)NC(C(=O)O)C1CC=CC21 (configuration not stated),52.6*,?,.,Redox 05 DTT=>50;Redox H2O2 1DTT=>50
CCOC(=O)c1ccc2c(c1)C1C=CCC1C(C(=O)O)N2 (configuration not stated),27.4,56.9*,.,Redox H2O2=>50
CCOc1cc(C(=O)N2CCN(c3ccc([N+](=O)[O-])cc3)CC2)cc(OCC)c1OCC,.,.,0.3,
CCn1c(SCC(=O)Nc2ccc3c(c2)OCCO3)nnc1-c1ccco1,-4.7,3.5,7.1,
O=C(Nc1ccc2nc(-c3ccco3)c(-c3ccco3)nc2c1)N1CCCCCC1,51.0*,50.8*,32.2,Redox 05 DTT=>50;Redox H2O2 1DTT=>50;Redox H2O2=>50
COc1ccc(Br)cc1/C=c1\sc2nc(-c3ccco3)nn2c1=O,61.3*,58.2*,.,Redox 05 DTT=>50;Redox H2O2 1DTT=>50;Redox H2O2=>50
CC(C)(C)c1cc(C(=O)O)c(CN2CCCCC2)o1,79.4*,-15.7,2.9,
COc1ccc(Cn2c(C)nc3c(c2=O)c2nc4ccccc4nc2n3Cc2ccco2)cc1,6.9,40.5,.,Redox H2O2=>50
O=C(NN1C(=O)/C(=C/c2ccc([N+](=O)[O-])cc2)SC1=S)c1ccccc1Cl,.,.,6.0,
Cc1ccc(C(=O)Nc2nc(C34CC5CC(CC(C5)C3)C4)c(C)s2)cc1,.,.,10.6,
COc1ccc(-n2nnnc2SCC(=O)Nc2ccc3c(c2)OCCO3)cc1OC,5.2,14.2,8.4,
O=C(O)C1CCCCC1C(=O)N1CCN(c2ccc(Cl)cc2)CC1 (configuration not stated),.,.,-11.8,
CCSc1nc2sc3c(c2c2nnc(SCC(=O)NCc4ccco4)n12)CCCC3,13.4,-1.8,1.1,
SMILES,Cdc25B inh,DUSP1 inh,HePTP inhibitor,others
O=C(Nc1ccccc1C(=O)N1CCOCC1)c1ccco1,-0.8,8.2,-2.3,
Cc1[nH]c2ccccc2c1/C=C/c1nc2ccccc2c(=O)n1-c1ccc([N+](=O)[O-])cc1,.,.,10.0,
O=C(CSc1nc2ccc([N+](=O)[O-])cc2s1)c1ccc(F)cc1,.,.,16.6,
O=C(O)CC(C(=O)OCCOc1ccccc1)N1CCOCC1 (configuration not stated),-9.9,7.5,-7.9,
Cc1cc(OCCCCCNCCO)cc(C)c1Cl,-2.0,-2.0,8.3,
CCOC(=O)c1ccc2c(c1)C1C=CCC1C(c1ccc(F)cc1)N2 (configuration not stated),.,.,12.1,
O=[N+]([O-])c1cccc(Cl)c1N1CCN(S(=O)(=O)c2ccccc2)CC1,.,.,4.7,

# Screening results as filed in PubChem BioAssay.
